This passage reports inhibition results from PubChem BioAssay AID504621 (Broad Institute, 2011).

Out of some 310,000 compounds screened, about 970 (0.31%) were called active.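 How the source made its calls: active means every replicate shows inhibition above about 80%, whatever the replicate mean (limit read from the data); inconclusive means mean inhibition reaches the set limit but some replicate falls short; inactive means the rest.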 This excerpt belongs to a sample that is enriched for actives.

Usually inhibition stands for the relative decrease from the control value, in per cent.

This test in a line: growth inhibition of PfHsp90-expressing yeast, primary screen, antimalarial PfHsp90 inhibitor project, S. cerevisiae, BacTiter-Glo luminescence, single point, set 2 (AID 504621).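 Further: yeast relying on Plasmodium falciparum Hsp90 in place of its own; 0% = DMSO neutral controls and 100% = 20 µM radicicol positive controls.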 Conditions: BacTiter-Glo ATP, 48 h, at 9.4 µM, hits give high values, yeast lacking PDR1 and PDR3 efflux regulators.
Regarding `O=C(Nn1cnnc1)c1ccc([N+](=O)[O-])cc1`, the inhibition was 10.8% (inactive). Under `Cc1nc2nc(SCC(=O)NCc3ccco3)nn2c(C)c1Cc1ccccc1` stands -0.223% (inactive); under `O=C1C=CC(=O)N1c1ccc(N2CCCCC2)cc1`, 109% (active).

Consider `O=C(CSc1ccc(-c2ccco2)nn1)Nc1cccc(F)c1`, for which the inhibition is -6.54% (inactive). Turning to `COc1cccc(CNC(=O)CCCC(=O)Nc2cccc([N+](=O)[O-])c2)c1`, the inhibition is -1.23% (inactive). Under `O=C(Nc1ccccc1)c1ccco1` stands 1.65% (inactive); under `O=C(/C(=C/c1cccc(Cl)c1)c1nc2ccccc2[nH]1)c1ccccc1`, 86.9% (active); under `O=C(Cc1nc2ccccc2[nH]c1=O)c1ccc(Cl)cc1`, -1.68% (inactive).

In the case of `O=[N+]([O-])/C=C/c1ccc2c(ccn2Cc2ccccc2)c1`, the inhibition was 104% (active).

For `CN(/N=C/c1ccccc1)C(=S)c1ccccc1`, the inhibition was -15.5% (inactive).

Regarding `CCCCC(=O)NC(c1ccc(OC)c(OC)c1)c1ccc2cccnc2c1O` (configuration not stated), the inhibition was 25.2% (inactive).

Consider `O=C1/C(=C\c2ccc([N+](=O)[O-])cc2)CS(=O)(=O)C/C1=C/c1ccc([N+](=O)[O-])cc1`, for which the inhibition was 104% (active). Under `COc1ccc(/C=C/C(=O)c2ccc(OC)cc2O)cc1` stands 3.31% (inactive); under `COc1ccc(C(C[N+](=O)[O-])n2nc(C)cc2C)cc1` (configuration not stated), 104% (active); under `Cc1ccc(CS(=O)(=O)c2ncc(Cl)c(C(=O)Nc3nnc(C)s3)n2)cc1`, 7.63% (inactive). `CCCCN1CC(COc2ccccc2)Oc2cccc(F)c2S1(=O)=O` (configuration not stated): the inhibition is -1.66% (inactive). Regarding `Cc1[nH]n(-c2ccc([N+](=O)[O-])cc2)c(=O)c1C=NCCN1CCN(C(=O)c2ccccc2F)CC1`, the inhibition is 86.9% (active). Under `COc1ccc(C2=Nn3c(nnc3-c3ccccc3OC)SC2)cc1OC1CCCC1` stands 1.24% (inactive); under `CCN(CC)S(=O)(=O)c1ccc(N2CCCC2)c(NC(=O)c2ccc([N+](=O)[O-])o2)c1`, 7.78% (inactive); under `COc1ccc(CCN2CC(C(=O)OCC(=O)NCc3ccccc3Cl)CC2=O)cc1OC` (configuration not stated), -2.54% (inactive).

In the case of `Oc1ccc(/C=N/N(Cc2ccccc2)c2ccccc2)cc1`, the inhibition was 96.6% (active). Consider `COc1ccc(NC(=O)N2CCCC(c3nc(-c4ccc(F)cc4)no3)C2)cc1` (configuration not stated), for which the inhibition was -5.6% (inactive). Under `Cc1ccc(OCCCn2c(=O)oc3ccccc32)cc1` stands -16.3% (inactive); under `O=C(Nc1ccccc1)c1nnsc1S(=O)(=O)c1ccc(Cl)cc1`, 126% (active); under `OCCN1CCN(CCO)C1=S`, 15.3% (inactive). Under `CN(C)C(=S)N=c1ssc(=S)n1Cc1ccco1` stands -41.1% (inactive); under `O=C(O)CC1=C(Nc2ccccc2)C(=O)N(c2ccccc2)C1c1ccc(Cl)cc1` (configuration not stated), -10.5% (inactive). Under `O=C(C[C@H]1C/C=C\C[C@@H](NC(=O)OCC2c3ccccc3-c3ccccc32)C(=O)O[C@@H](c2ccccc2)CNC1=O)N[C@H](CO)Cc1ccccc1` stands -13.9% (inactive); under `O=C(Nc1ccccc1Cl)/C(Cl)=C(\Cl)S(=O)c1ccccc1` (configuration not stated), 127% (active); under `COc1cccc2oc(CCc3ccccc3)cc(=O)c12`, 8.03% (inactive).

`NNc1cccc(C=Cc2ccccc2)cc1=O`: the inhibition was 17.2% (inactive). For `O=[N+]([O-])c1ccc(N=NNc2ccc([N+](=O)[O-])cc2)cc1`, the inhibition was -30.4% (inactive). To `NC(=O)C1CCN(C(=O)c2cc(S(=O)(=O)N3CCN(c4ccccc4)CC3)ccc2Cl)CC1` belongs -2.95% (inactive). To `Cc1c(NS(=O)(=O)c2cccc(C(=O)Nc3ccc(SC(F)F)cc3)c2)c(=O)n(-c2ccccc2)n1C` belongs -2.76% (inactive); to `C=CC(=O)Nc1ccc(Nc2ccnc(Nc3ccc(N4CCN(C)CC4)cc3)n2)cc1`, 1.37% (inactive).

As to `O=C(CCC(=O)OCc1ccc(Cl)cc1)Nc1ccccc1`, the inhibition is -21.6% (inactive). With `CCN1C[C@@H]2[C@@H]3C(=O)N(C)C(=O)[C@@H]3[C@](C)(C1=O)N2C(=O)c1ccccc1`, the inhibition was -20.8% (inactive). Regarding `O=C(CC1SCCNC1=O)Nc1ccc(Cl)c(Cl)c1` (configuration not stated), the inhibition was 15% (inactive).

As for `CC1(C)C(=O)CCC2(C)C1=CCC1C2C(=O)CC2(C)C1CCC2(O)C(=O)CO` (configuration not stated), the inhibition is 20.2% (inactive).

Consider `CCCCN(C(=O)CSCc1ccc(C)cc1)c1c(N)n(Cc2ccccc2)c(=O)[nH]c1=O`, for which the inhibition is -17.2% (inactive). With `Cc1[nH]n(-c2ccccc2)c(=O)c1N=Nc1ccccc1C(=O)N1CCCCC1`, the inhibition is 9.24% (inactive). Take `CC1(C)C2CCC1(C)C(OC(=O)c1ccc(O)cc1)C2` (configuration not stated): the inhibition is 11.7% (inactive).

As for `O=C(CSc1ccc(-c2ccc(-n3cccn3)cc2)nn1)Nc1ccc([N+](=O)[O-])cc1`, the inhibition was 2.41% (inactive). For `Cc1ccc(C)c(N2CCN(C(=O)CCc3nc(-c4cccc(C(F)(F)F)c4)no3)CC2)c1`, the inhibition was -1.63% (inactive). In the case of `Cc1ccc2nc(Nc3ccccc3)cc(C)c2c1`, the inhibition was -1.32% (inactive). To `Cc1cc(N=Nc2ccc3ccccc3c2)ccc1O` belongs 107% (active); to `CCN(/N=C/c1ccccc1)c1cc(=O)n(C)c(=O)[nH]1`, -32.6% (inactive); to `COc1cc(/C=N/O)cc(Br)c1OS(=O)(=O)c1ccc(C)cc1`, -10.1% (inactive). Under `CCN(/N=C/c1ccc(N(C)C)cc1)c1nc2ccccc2[nH]1` stands 24% (inactive); under `O=C(CNC(=O)c1cc(S(=O)(=O)N2CCOCC2)ccc1N1CCCC1)Nc1ccc(F)c(F)c1`, -6.44% (inactive); under `COc1ccc2sc(-c3ccc(N(C)C)cc3)c(C#CCO)c2c1`, 15% (inactive).

With `CC(=O)Oc1ccc(OC(C)=O)c2c1C1C=CC2CC1`, the inhibition was -4.99% (inactive). Under `CN(CCc1ccccc1)C(=O)c1cccc(NC(=O)Cc2cccc(NC(=O)C3CCCN(C(=O)C4CCC4)C3)c2)c1` (configuration not stated) stands 10.6% (inactive); under `Cc1cc(OCCCC(=O)Nc2cc(S(=O)(=O)N3CCOCC3)ccc2N2CCOCC2)ccc1Cl`, -7.69% (inactive). To `COc1ccc(-c2nn(-c3ccccc3)cc2/C=N/Nc2ccccn2)cc1OC` belongs -22% (inactive); to `Oc1c(CN2CCN(c3ccc(F)cc3)CC2)cc(Cl)c2cccnc12`, 136% (active). Under `OCC1(CO)CC2(C1)CC(CO)(CO)C2` stands 6.26% (inactive).
